Screening data deposited in PubChem BioAssay by National Center for Advancing Translational Sciences (NCATS).
Most compounds without a hit are left out; they make up all but 21% or so of the library.
TDP1 cell noCPT = qHTS for Inhibitors of human tyrosyl-DNA phosphodiesterase 1 (TDP1): qHTS in cells in absence of CPT; AID 686978, 2013; 15% of 420,000 active; DT40 Tdp1-/- hTDP1 cells, no CPT, ATP luminescence, 48 h; Potency, µM (doses to about 46.2 µM), inactives show at the top dose activity change, negative = growth inhibition, actives largely listed as inhibitors; further: potency means the concentration at half of the fitted maximal effect; nearly all actives have a fitted effect of over 55% in size
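Stably hTDP1-transfected Tdp1-null chicken DT40 cells were treated with library compounds minus camptothecin and grown for at least 48 hr at 37 °C, after which cellular ATP was quantified by luminescence.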
RORgamma inh = inhibitors of mouse ROR gamma transcriptional activity; Drosophila S2 Gal4-RORgamma UAS-luciferase reporter, 20 h; Potency, µM (titrated, usually from 53.6 µM), for the others: at the highest dose activity change, negative = inhibition, actives largely listed as inhibitors; 5.4% of 310,000 active; AID 2551; further: potency means the concentration at half of the fitted maximal effect; nearly all actives have a fitted effect of over 60% in size
Target sequence (P51450 whole entry, looked up, the tested form may be a part): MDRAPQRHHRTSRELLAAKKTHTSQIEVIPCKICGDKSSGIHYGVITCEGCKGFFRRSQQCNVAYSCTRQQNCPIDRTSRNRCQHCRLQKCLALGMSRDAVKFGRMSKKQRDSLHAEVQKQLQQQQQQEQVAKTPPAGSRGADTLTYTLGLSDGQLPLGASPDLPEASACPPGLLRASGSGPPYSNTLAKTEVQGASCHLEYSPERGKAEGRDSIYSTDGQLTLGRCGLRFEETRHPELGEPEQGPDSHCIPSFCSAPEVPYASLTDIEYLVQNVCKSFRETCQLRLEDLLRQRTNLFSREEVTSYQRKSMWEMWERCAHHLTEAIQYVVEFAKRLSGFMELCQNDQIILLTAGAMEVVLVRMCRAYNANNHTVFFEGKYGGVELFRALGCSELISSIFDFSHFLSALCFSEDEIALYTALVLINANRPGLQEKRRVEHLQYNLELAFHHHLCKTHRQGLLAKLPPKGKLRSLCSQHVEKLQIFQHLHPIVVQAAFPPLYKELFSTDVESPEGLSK
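A Gal4/UAS one-hybrid system in insect cells: metallothionein-promoter Gal4–ROR gamma fusion plus Photinus luciferase reporter. Copper sulfate 700 uM final, 20 hr ambient incubation, luminescent detection after 10 min with reagent.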
VP16 counter = inhibits Gal4-VP16 luciferase reporter, ROR gamma counter-screen; Drosophila S2 Gal4-VP16 UAS-luciferase, luminescence, 20 h; Potency, µM (series often up to 53.6 µM), without a hit: at the highest dose activity, negative = inhibition, actives largely listed as inhibitors; 3.5% of 310,000 active; AID 2546;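 further: Gal4-VP16 expression switched on by copper sulfate through the metallothionein promoter; potency means the concentration at half of the fitted maximal effect; nearly all actives have a fitted effect of over 50% in size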
ELG1 repair inh = ELG1-dependent DNA repair inhibition. HEK293T ELG1-luciferase reporter, luminescence, 16 h; DNA damage induced by 5-fluorouridine. 2.3% of 330,000 active. AID 504467. Potency, µM (titrated, usually from 46.1 µM), for the others: top-dose activity change, negative = inhibition, actives largely listed as inhibitors; further: potency means the concentration at half of the fitted maximal effect; nearly all actives have a fitted effect of over 55% in size
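In this reporter screen, reduction of luminescence relative to DMSO vehicle indicated activity. Compounds and 5-fluorouridine were added together to 2,000 cells per well, incubated for 16 hr at 37 °C, then developed with ONE-Glo.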
TDP1 cell CPT = growth inhibition of DT40 Tdp1-/-;hTDP1 cells with camptothecin (screen for TDP1 inhibitors). chicken DT40 Tdp1-/-;hTDP1 cells + 20 nM CPT, ATP luminescence, 48 h. 12% of 420,000 active. AID 686979. Potency, µM (doses to about 46.2 µM), without a hit: at the highest dose activity change, negative = growth inhibition, hits mostly inhibitors; further: potency means the concentration at half of the fitted maximal effect; nearly all actives have a fitted effect of over 55% in size
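Chicken DT40 Tdp1-/- cells complemented with human TDP1, 400 cells/well, exposed to compounds plus 20 nM camptothecin for at least 48 h at 37 C; viability read as ATP content by CellTiter-Glo luminescence.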
IL-1B inflam inh = inhibitors of inflammasome signaling (IL-1 beta secretion); THP-1 LPS/ATP IL-1B secretion, AlphaLISA, 16 h; hits give low values; activity change, % at 57.5 µM; 4.7% of 360,000 active; in the data active means activity change below about -50%; inconclusive means mostly about -30% to -49%
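Secreted IL-1B measured by AlphaLISA bead assay after 16 h compound exposure of THP-1 cells; compounds (final up to 57.5 uM) added 1 h before LPS (250 ng/mL) and ATP (1.25 mM) stimulation; lower signal means less secretion.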
* hit, by the source's call; i = inactive; ? = inconclusive; nt = no result given; [ ] = remark or other dose. Unless noted, the call rests on the fitted dose curve; in most records, active means well fitted curve in the direction sought with a large enough effect; inconclusive means small, poorly fitted or top-dose-only effect, or another doubt; inactive means no such curve, though single readings can be large; an effect the other way counts as inactive or inconclusive. On the % scale 0 is the no-effect control and ±100 the full control effect.

SMILES	TDP1 cell noCPT	RORgamma inh	VP16 counter	ELG1 repair inh	TDP1 cell CPT	IL-1B inflam inh
CC(=O)N(c1nnc(-c2ccc(C)cc2)s1)C1CCCC1	?	nt	nt	?	?	-2.4
Cc1ccc(C(=O)N/C(=C\c2cccs2)C(=O)NCCCn2ccnc2)cc1C	3.9%	34.4%	-3.7%	-7.4%	-5.1%	-1.6
Cc1ccc(N2CC(NC(=O)c3ccc(Br)o3)CC2=O)cc1C (stereo not given)	?	nt	nt	nt	-24.2%	nt
O=C(C1=C[C@@H](c2ccc(C(F)(F)F)cc2)C[C@@H](OCCCCO)O1)N1CCN(Cc2ccc3c(c2)OCO3)CC1	?	37.4%	-11.7%	?	18.4µM*	?
COc1ccc2cnnc(SCC(=O)Nc3ccccc3)c2c1OC	?	33.5%	-4.5%	?	-27.9%	-58.1*
O=C(c1ccc(F)cc1)C1CCN(C(=O)c2c(F)cccc2F)CC1	-16.9%	-3.1%	-8.7%	1.7%	14.9%	-25.3
CC(C)NC(=O)c1onc(CSc2cccc3ccccc23)c1C(=O)O	0.5%	17.8µM*	?	-1.0%	-12.0%	50.9
Cc1ccc2c(CC(=O)Nc3cccc(C(F)(F)F)c3)coc2c1	?	nt	nt	nt	16.4µM*	nt
CON(C)c1nc(OCCNC(=O)OCc2ccc(Cl)cc2Cl)nc(N(C)C)n1	8.2µM*	18.4%	-4.0%	?	16.4µM*	44.5
CS(=O)(=O)c1nc(-c2ccc(F)cc2)cc(C(F)(F)F)n1	1.84µM*	2.51µM*	4.47µM*	?	1.3µM*	-103.0*
COC(C(=O)N1CCC(n2nccc2NC(=O)C2CC2)CC1)c1ccccc1 (stereo not given)	14.4%	29.2%	?	?	11.8%	16.6
CCc1ccc(NC(=O)C2=C(C)C(=O)OC23CCCCC3)cc1	16.4µM*	nt	nt	nt	16.4µM*	nt
O=C(Cc1cn(-c2ccccc2)nc1-c1ccccc1)N1CCCCC1	?	?	?	0.1%	?	-22.0
Cc1ccc(CN2C(=O)CSc3ccc(C(=O)NC4CC4)cc32)cc1	?	17.4%	17.0%	6.1%	-7.1%	-9.8
Cc1cccc(Nc2nc(-c3ccc(O)cc3O)cs2)n1	?	3.98µM*	?	?	13.1%	-90.0*
O=C(NCCc1ccco1)C(=O)NCC1CCCN1S(=O)(=O)c1ccccc1 (stereo not given)	4.11µM*	nt	nt	?	11.6µM*	-4.7
CC(C)(C)OC(=O)N1CCC(C(=O)Nc2cccc(C(=O)NC3CC3)c2)CC1	-7.2%	nt	nt	nt	-24.0%	-9.8
O=C(NC(=S)N1CCN(c2ccc([N+](=O)[O-])cc2Cl)CC1)c1ccco1	16.4µM*	0.02µM*	0.0316µM*	-9.0%	20.6µM*	11.1
COCCNC(=O)Cn1c(=O)n(-c2ccc(C)c(C)c2)c(=O)c2c3c(sc21)CCCCC3	-1.3%	nt	nt	nt	9.5%	nt
Cc1ccc(C(=O)N(Cc2cc3ccc(F)cc3nc2N2CCC(O)CC2)CC2CCCO2)cc1 (stereo not given)	-5.4%	nt	nt	nt	2.1%[9.04 µM]	nt
CCN(Cc1ccc(C#CCCO)cc1)CC1CCCN(CCc2cccc(F)c2)C1 (stereo not given)	20.6µM*	-38.0%	0.8%	-12.1%	?	-23.2
CCOC(=O)C(C)On1c(-c2cccc(Cl)c2)nc2ccc([N+](=O)[O-])cc21 (stereo not given)	20.6µM*	22.7%	-8.3%	?	?	-17.5
COc1ccc(/C=N/NC(=O)c2ccc(N(C)S(=O)(=O)c3ccccc3)cc2)cc1OC	?	-0.6%	-5.2%	-28.7%	?	-2.2
CC(C)C(NC(=O)c1ccccc1)C(=O)OCn1nnc2ccccc2c1=O (stereo not given)	-18.4%	nt	nt	4.1%	-23.9%	2.8
CN(C)c1ccc(NC(=O)c2cn(-c3ccccc3)nc2-c2cccs2)cc1	?	-2.2%	9.2%	-18.7%	2.9%	?
SMILES	TDP1 cell noCPT	RORgamma inh	VP16 counter	ELG1 repair inh	TDP1 cell CPT	IL-1B inflam inh
O=C(C1COc2ccccc2O1)N1CCN(c2nc3ccccc3s2)CC1 (stereo not given)	?	?	12.0%	-12.8%	?	i
Cc1ccc(-c2cn(-c3ccccc3)c(=S)[nH]2)cc1C	?	?	?	?	?	-21.7
COc1[nH]c(/N=C/c2ccco2)c(C#N)c1C#N	?	nt	nt	nt	15.8µM*	nt
CCn1c(=O)cc(SCC(=O)Nc2cc(Cl)ccc2OC)c2ccccc21	16.4µM*	nt	nt	nt	?	nt
NS(=O)(=O)c1cccc(NC(=O)COC(=O)COc2ccc3ccccc3c2)c1	-5.0%	15.3%	10.1%	-2.8%	0.5%	0.0
COc1ccc(NS(=O)(=O)c2ccc(C(=O)N3CCC(C)CC3)cc2)cc1	?	nt	nt	?	23.1µM*	-2.2
C[C@@]12C(=O)N(c3ccc(F)cc3)C(=O)N1[C@@H]1c3ccccc3OC[C@@H]1[C@H]2c1ccccc1	?	11.9%	-3.7%	?	?	-1.0
CCCOc1ccc(C(=O)Nc2ccc3oc(-c4ccc5ccccc5c4)nc3c2)cc1	-6.8%	nt	nt	nt	5.7%	nt
COc1ccc(Nc2ccc(S(=O)(=O)N3CCCCC3)cc2[N+](=O)[O-])cc1OC	20.6µM*	?	-0.3%	?	?	0.0
CCOc1ccc(S(=O)(=O)N2CCN(C(=O)c3ccco3)CC2)cc1	-18.9%	40.9%	-0.1%	-15.8%	-0.6%	13.7
CCc1ccc(C(=O)NNC(=O)OC)cc1	29.1µM*	4.9%	-2.5%	13.8%	?	6.4
COc1ccccc1C1CC(=O)NC(C)=C1C(=O)OC(C)C (stereo not given)	13µM*	13.7%	-10.0%	12.4%	?	15.5
COc1ccccc1-c1noc2c1C(=O)NCC2	-27.0%	nt	nt	nt	-17.1%	15.5
Cc1cccc2cc(C(c3nnnn3C(C)(C)C)N(Cc3ccco3)CC3CCCO3)c(=O)[nH]c12 (stereo not given)	?	14.3%	-7.4%	-8.9%	?	?
CCn1c(=O)c(C(=O)CN2CCN(Cc3ccc4c(c3)OCO4)CC2)c(N)n(Cc2ccccc2)c1=O	?	25.3%	-1.8%	?	?	?
